Reference: PubChem BioAssay AID1529 (NMMLSC, 2009)
In all, about 290,000 compounds went through this assay and about 4,200 (1.4%) were called active.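 How the source made its calls: active means binding response more than 3 SD above or below the average of its plate-row segment, actives on both sides; inconclusive means wells at one plate position flagged as instrument error; inactive means the rest.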 This excerpt belongs to a sample that is enriched for actives.

target: Mitogen-activated protein kinase kinase kinase 3 (Homo sapiens) (UniProt Q99759); test: compounds raising or lowering MEK5 association with MEKK3 PB1 – biochemical, wildtype MEKK3, multiplex bead flow cytometry, Alexa488-MEK5, primary screen (AID 1529); details: bead-based flow cytometry, Alexa488-MEK5 binding to MEKK3; at 10 µM; actives lie on both sides; 0 = blocked by unlabeled MEK5, 100 = vehicle;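 further: Alexa488 bead fluorescence after subtracting the streptavidin-only scavenger bead signal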
Sequence (Q99759 whole entry, looked up): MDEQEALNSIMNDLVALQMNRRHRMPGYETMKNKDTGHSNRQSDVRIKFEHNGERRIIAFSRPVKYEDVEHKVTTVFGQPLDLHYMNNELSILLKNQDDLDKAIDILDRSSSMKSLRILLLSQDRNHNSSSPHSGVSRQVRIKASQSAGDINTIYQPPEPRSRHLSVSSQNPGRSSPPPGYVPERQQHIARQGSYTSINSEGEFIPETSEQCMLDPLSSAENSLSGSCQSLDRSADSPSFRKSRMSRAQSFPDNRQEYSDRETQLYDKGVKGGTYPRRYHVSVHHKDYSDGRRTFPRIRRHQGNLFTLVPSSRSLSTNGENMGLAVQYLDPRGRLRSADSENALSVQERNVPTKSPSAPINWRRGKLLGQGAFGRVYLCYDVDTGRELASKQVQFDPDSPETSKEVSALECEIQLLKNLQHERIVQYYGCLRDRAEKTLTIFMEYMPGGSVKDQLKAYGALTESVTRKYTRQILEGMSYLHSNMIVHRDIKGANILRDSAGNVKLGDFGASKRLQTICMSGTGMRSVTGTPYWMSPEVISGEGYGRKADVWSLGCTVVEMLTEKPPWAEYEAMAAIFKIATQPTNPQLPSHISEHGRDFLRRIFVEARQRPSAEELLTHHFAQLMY

Binding response (% of control), active:
CC(=O)Nc1cccc(OCC(=O)/C=C2\N(C)c3ccccc3C2(C)C)c1 62% [inhibitor], Cc1ccccc1CCN(CC(=O)NC1CCCCC1)C(=O)c1csnn1 142%, CCOc1ccc(NC(=O)Nc2cc(C)ccc2OC)cc1 71% [inhibitor], COCC(C)NC(=O)COc1nncc2ccccc12 (stereo unspecified) 39% [inhibitor], Cc1ccc(C(=O)NC(=S)Nc2ccc3[nH]c(=O)[nH]c3c2)cc1C 145%, COc1ccc(C(=O)NCc2nnc(SCC(=O)NC3=NCCS3)n2C)cc1 71% [inhibitor], COc1cccc(/C=N\NC(=O)C2=NNC(=O)C2C)c1O (stereo unspecified) 128%, C=CCn1c(=S)sc2c(=O)[nH]c(C)nc21 131%, CCc1nnc(NC(=O)c2sc3nc(C)cc(COC)c3c2N)s1 46% [inhibitor], COc1ccc(CCn2c(NN=C3CCCC3)nc3c2c(=O)[nH]c(=O)n3C)cc1 44% [inhibitor], CCOC(=O)C(NS(=O)(=O)c1ccc(C)cc1)(C(F)(F)F)P(=O)(OCC(C)C)OCC(C)C (stereo unspecified) 140%, CCCc1nnc(SCC(=O)N2C(C)CCCC2C)n1CC (stereo unspecified) 145%, O=C(NCC1CCCCC1)c1cc(S(=O)(=O)N2CCCCC2)ccc1N1CCOCC1 4% [inhibitor]

Binding response (% of control), inactive:
O=C(CSc1ccc(C(F)(F)F)cc1[N+](=O)[O-])NCCOc1ccccc1 94%, CCOC(=O)COn1c(=O)c(-c2ccc(OCC)cc2)[n+]([O-])c2ccccc21 109%, O=C(Nc1cccc(F)c1)NC1CCCc2ccccc21 (stereo unspecified) 99%, COCOc1cc(O)c(C(=O)/C=C/c2ccc(OCOC)c(OCOC)c2)c(OCOC)c1 104%, Cc1ccc(S(=O)(=O)N(C)CC(=O)OCC(=O)Nc2ccccc2)cc1 94%, CC(=O)Nc1ccc(S(=O)(=O)N(C)c2nc3ccccc3nc2Cl)cc1 103%, Cc1nc2ccccc2nc(C)c1=NOCc1ccc(Cl)cc1Cl 98%, COC(=O)c1ccccc1NC(=O)C1(S(=O)(=O)c2ccc(Cl)cc2)CC1 102%, CC1(C)Cc2cccc(OCC(N)=O)c2O1 100%, CCOC(=O)C1CCN(c2ccc(C(=O)O)cc2[N+](=O)[O-])CC1 103%, COc1cccc(NC(=S)NCc2ccco2)c1 98%, C=CCSc1nnc2c(n1)-c1cccc3cccc-2c13 104%, CS(=O)(=O)N(CC(=O)N1CCOCC1)c1cccc(Cl)c1Cl 102%, CCC(CC)c1nnc(NC(=O)C2CCN(C(=O)c3ccco3)CC2)s1 102%, CCOC(=O)CNC(=O)CSc1nnc(COc2ccc(Cl)cc2)n1CC 96%, O=C(CCS(=O)(=O)c1ccc(Br)cc1)NCCc1ccc(Cl)cc1 105%, O=C1N[C@H](Cc2ccccc2)C(=O)N[C@H]1Cc1cn(S(=O)(=O)c2ccccc2)c2ccccc12 106%, COc1cccc(CNS(=O)(=O)c2ccc3c(c2)N(C(C)=O)CCS3)c1 93%, Cc1ccc(C(=O)N2CCC(n3nccc3NC(=O)Nc3cccc(F)c3)CC2)cn1 96%, COc1ccc2c(c1)CCNC2Cc1ccc(OC)c(O)c1 (stereo unspecified) 98%, Cc1ccccc1NC(=O)N1CCCC1C(=O)NCc1ccccc1 (stereo unspecified) 114%, Cc1cc(C)cc(NC(=S)NCCCN2CCOCC2)c1 117%, NC(=O)COC(=O)c1ccc2c(c1)C(=O)N(Cc1ccco1)C2=O 99%, Cc1cs/c(=N\N=C\c2ccc(O)cc2)n1Cc1ccco1 100%, COc1ccccc1N=Cc1c(O)c2ccccc2oc1=O 121%, Cc1nonc1C1CCCN1Cc1nc(-c2ccc(F)cc2F)oc1C (stereo unspecified) 85%, CCOC(=O)c1cc2c(ccn2C)n1CC(=O)N1CCC(C)CC1 111%, COc1cccc(OCC(=O)Nc2ccccc2C(N)=O)c1 110%, CC(=O)C(C)n1cnc2scc(-c3ccc(C)cc3)c2c1=O (stereo unspecified) 98%, COc1ccc(C)cc1NC(=O)CN(C)S(=O)(=O)c1ccc2c(c1)n(C)c(=O)c(=O)n2C 101%, C=CCC1(C(=O)N(C)Cc2ccccc2)CCN(C(=O)OC(C)(C)C)CC1 97%, CSCCC(Nc1ccc(S(=O)(=O)N2CCOCC2)cc1[N+](=O)[O-])C(=O)OCC(=O)N(C(C)C)C(C)C (stereo unspecified) 98%, Cc1ccc(S(=O)(=O)NCC(C)NS(C)(=O)=O)cc1 (stereo unspecified) 97%, COc1ccccc1C(=O)N/C(=C/c1ccco1)C(=O)Nc1ccc(C(=O)O)cc1 102%, CC(C)(C)OC(=O)NNc1c2ccccc2nc2ccccc12 91%, COc1ccc(N(CC(=O)N2CCCCCC2)S(=O)(=O)c2ccccc2)cc1 102%, CCCN1CCn2c3c(c4cc(Br)ccc42)CCCC31 (stereo unspecified) 96%, COc1ccc(NC(=O)CCCC2CCCCC2)c(OC)c1 97%, COc1ccccc1/C=C1\SC(=O)N(CCC(=O)N(C)C2CCS(=O)(=O)C2)C1=O (stereo unspecified) 98%, CCCNC(=O)CCn1nc(-c2ccccc2)c2ccccc2c1=O 94%, Cc1cc(C)c2nc(N(CCN(C)C)C(=O)/C=C/c3cccs3)sc2c1 101%, COc1cc(C2C3=C(CCCC3=O)OC3=C2C(=O)CCC3)ccc1OCC(=O)Nc1ccccc1 100%, C#CCNC(=O)[C@H](Cc1ccc(C(=O)c2ccccc2)cc1)NC(=O)OC(C)(C)C 101%, N#Cc1ccc(CSc2ncccn2)cc1 101%, COc1ccccc1CC(=O)Nc1ccc(F)cc1F 106%, COc1ccc(OC)c(/C(C)=N\NC(=O)c2cc3cc(Cl)ccc3n2C)c1 103%, COc1ccc(S(=O)(=O)NC(C)C(=O)NCc2ccncc2)cc1Cl (stereo unspecified) 99%, CCOC(=O)c1sc2nc(C)[nH]c(=O)c2c1C 97%
